The list is not random: actives were taken first. Their share in the collection is about 1.5%.
FEN1 inh-1: blocks human flap endonuclease 1; Recombinant FEN1 flap cleavage, fluorescence, 15 min; P39748; Potency, µM (top dose mostly 114 µM), for inactives: top-dose activity change, negative = inhibition, usual class: inhibitors; actives 0.35% (n = 390,000); AID 588795; further: potency means the concentration at half of the fitted maximal effect; on the % scale 0 is the no-effect control and ±100 the full control effect; nearly all actives have a fitted effect of over 65% in size
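Nuclease activity of 10 nM FEN1 was measured after 15 min of room-temperature exposure to titrated compounds, by adding 50 nM flap substrate and reading plates at 0 and 15 min.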
WRN helicase inh-1: blocks human WRN helicase | WRN helicase unwinding, fluorescent forked duplex, kinetic | Potency, µM (highest dose often 114 µM), inactives show at the highest dose activity change, negative = inhibition, most hits filed as inhibitors | actives 0.46% (n = 360,000) | AID 651768; further: potency means the concentration at half of the fitted maximal effect; on the % scale 0 is the no-effect control and ±100 the full control effect; nearly all actives have a fitted effect of over 55% in size
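Enzyme (20 nM final) and test compound sit together 15 min at room temperature before substrate addition. Substrate is a single-forked duplex oligonucleotide (100 nM) labelled with fluorophore and quencher, with 2 mM ATP; helicase unwinding raises red fluorescence, read kinetically.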
PI5P4Ka inh: inhibitors of human PI5P4K alpha; P48426; PI5P4Kalpha enzyme, ADP-Glo luminescence, 60 min; active compounds read low; max response, %; actives 1.2% (n = 330,000); active means max response of -50% or lower; inconclusive means between -30% and -50%; inactive means -30% or higher; further: value at the top dose of about 77 µM; on the % scale 0 is the no-effect control and ±100 the full control effect
Target sequence (P48426 whole entry, looked up): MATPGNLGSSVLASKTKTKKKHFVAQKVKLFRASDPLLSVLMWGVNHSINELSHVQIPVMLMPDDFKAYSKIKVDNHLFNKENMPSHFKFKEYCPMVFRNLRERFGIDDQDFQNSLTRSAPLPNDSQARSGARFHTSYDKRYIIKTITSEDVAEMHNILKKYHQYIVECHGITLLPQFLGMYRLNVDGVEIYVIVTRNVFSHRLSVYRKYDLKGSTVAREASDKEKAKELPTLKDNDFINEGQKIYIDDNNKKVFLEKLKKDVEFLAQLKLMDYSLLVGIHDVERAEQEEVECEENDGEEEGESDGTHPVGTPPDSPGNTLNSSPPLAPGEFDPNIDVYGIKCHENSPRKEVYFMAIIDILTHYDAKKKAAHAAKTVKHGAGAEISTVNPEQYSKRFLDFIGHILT
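Enzyme plus substrate dispensed, test compounds pinned in, then ATP (5 microM final) added. After 60 min at RT, ADP-Glo reagent 1 for 45 min and reagent 2 for 30 min preceded luminescence imaging.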
Tb PFK inh-1: blocks T. brucei phosphofructokinase; O15648; T. brucei PFK, ADP-Glo luminescence; Potency, µM (top dose mostly 57.5 µM), inactives show at the top dose activity, negative = inhibition, usual class: inhibitors; actives 0.17% (n = 330,000);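 further: potency means the concentration at half of the fitted maximal effect; 0% = uninhibited 1x PFK enzyme wells and -100% = no-enzyme wells; nearly all actives have a fitted effect of over 60% in size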
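PFK 1.25 nM, F6P 0.5 mM, ATP 0.1 mM, 0.1 M TEA pH 8.0, 5 mM MgCl2, 0.01% Tween20, 0.1% BSA; 45 min RT. ADP-Glo readout. qHTS titration up to 57 uM; curves fitted, compounds curve-classed.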
Tb PGK inh: T. brucei PGK inhibition | P07378 | PGK/GAPDH coupled, Kinase-Glo luminescence, 60 min | Potency, µM (series often up to 57.5 µM), without a hit: at the top dose activity change, negative = inhibition, hits mostly inhibitors | actives 0.043% (n = 380,000); further: potency means the concentration at half of the fitted maximal effect; on the % scale 0 is the no-effect control and ±100 the full control effect; nearly all actives have a fitted effect of over 60% in size
Target sequence (P07378 whole entry, looked up): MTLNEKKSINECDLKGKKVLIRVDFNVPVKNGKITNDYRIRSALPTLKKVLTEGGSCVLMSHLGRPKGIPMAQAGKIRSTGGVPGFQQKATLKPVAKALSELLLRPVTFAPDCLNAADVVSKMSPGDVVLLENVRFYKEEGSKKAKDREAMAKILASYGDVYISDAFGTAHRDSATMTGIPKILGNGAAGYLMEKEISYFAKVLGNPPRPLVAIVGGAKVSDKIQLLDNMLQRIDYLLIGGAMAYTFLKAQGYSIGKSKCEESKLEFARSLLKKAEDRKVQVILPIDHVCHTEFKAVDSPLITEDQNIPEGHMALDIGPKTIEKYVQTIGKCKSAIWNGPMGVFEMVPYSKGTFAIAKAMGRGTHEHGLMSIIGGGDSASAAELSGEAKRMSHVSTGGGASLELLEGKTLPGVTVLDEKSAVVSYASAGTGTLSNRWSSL
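Luminescent ATP detection (Kinase-Glo Plus) follows a 60-minute room-temperature incubation, with wells lacking PGK as controls. Buffer: 100 mM TEA (pH 7.6), 5 mM MgCl2, 0.01% Tween-20. Coupling enzyme GAPDH (100 nM final) supplies unstable 1,3-BPG in-well.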
TDP1 block: inhibitors of human tyrosyl-DNA phosphodiesterase TDP1; Q9NUW8; recombinant TDP1, AlphaScreen DNA substrate cleavage; Potency, µM (top dose mostly 130 µM), without a hit: at the highest dose activity change, negative = inhibition, actives largely listed as inhibitors; actives 0.28% (n = 350,000); further: potency means the concentration at half of the fitted maximal effect; on the % scale 0 is the no-effect control and ±100 the full control effect; nearly all actives have a fitted effect of over 40% in size
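Compounds were preincubated with Tdp1 (1 nM final) for 15 min at room temperature before substrate (15 nM final) started a 5 min reaction; beads (10 ug/ml final) were then added for 10 min before AlphaScreen detection.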
TbPFK ATP: orthogonal confirmation of T. brucei phosphofructokinase inhibitors. shares compounds with Tb PFK inh-1. Tb PFK enzyme, ATP depletion, Kinase-Glo Plus luminescence. Potency, µM (series often up to 57.5 µM), inactives show top-dose inhibition. actives 47% (n = 1,100). AID 504636; calls by dose curve; further: potency means the concentration at half of the fitted maximal effect; nearly all actives have a fitted effect of over 60% in size
Tb PFK inh-2: T. brucei PFK enzyme inhibition, hit validation; shares compounds with Tb PFK inh-1; purified T. brucei PFK, ADP-Glo luminescence, 45 min; Potency, µM (highest dose often 57.5 µM), for inactives: at the top dose activity change, negative = inhibition, hits mostly inhibitors; actives 41% (n = 1,100);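 further: potency means the concentration at half of the fitted maximal effect; plate controls were full PFK enzyme control for no effect and no enzyme control for full effect; nearly all actives have a fitted effect of over 60% in size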
FEN1 inh-2: confirmation of human FEN1 inhibitors; AID 720498; shares compounds with FEN1 inh-1; Potency, µM, actives largely listed as inhibitors; actives 79% (n = 880); FEN1 flap cleavage, TAMRA/BHQ2 fluorogenic DNA substrate; further: potency means the concentration at half of the fitted maximal effect; nearly all actives have a fitted effect of over 60% in size
WRN helicase inh-2: WRN helicase inhibition, cherry-pick retest; shares compounds with WRN helicase inh-1; WRN helicase DNA unwinding, fluorescence kinetic; Potency, µM (highest dose often 57.1 µM), for the others: at the top dose activity, negative = inhibition, actives largely listed as inhibitors; actives 63% (n = 610); further: potency means the concentration at half of the fitted maximal effect; nearly all actives have a fitted effect of over 65% in size
TO displacement: binds DNA, flagged in WRN inhibitor counterscreen; shares compounds with WRN helicase inh-1; actives 10% (n = 610); Potency, µM (top dose mostly 57.1 µM), inactives show at the top dose activity change, negative = inhibition, hits mostly inhibitors; AID 720499; thiazole orange DNA binding displacement, fluorescence;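 further: drop in dye fluorescence marks compound binding to DNA; potency means the concentration at half of the fitted maximal effect; on the % scale 0 is the no-effect control and ±100 the full control effect; nearly all actives have a fitted effect of over 60% in size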
BLM counter: BLM helicase inhibition, WRN selectivity check; Potency, µM (series often up to 57.1 µM), for inactives: at the highest dose activity change, negative = inhibition, actives largely listed as inhibitors; shares compounds with WRN helicase inh-1; Recombinant BLM helicase DNA unwinding, red fluorescence; actives 60% (n = 610); further: potency means the concentration at half of the fitted maximal effect; nearly all actives have a fitted effect of over 60% in size
ADP-Glo counter: interferes with ADP-Glo detection without enzyme present | shares compounds with PI5P4Ka inh | ADP-Glo detection counter-screen, luciferase luminescence, no enzyme | Potency, µM (top dose mostly 76.9 µM), for the others: at the highest dose activity change, negative = inhibition, usual class: inhibitors | 1,100 tested, under 10 active | AID 743285
* hit, by the source's call; i = inactive; ? = inconclusive; . = no result shown; [ ] = remark or other dose. Unless noted, the call rests on the fitted dose curve; in most records, active means well fitted curve in the direction sought with a large enough effect; inconclusive means small, poorly fitted or top-dose-only effect, or another doubt; inactive means no such curve, though single readings can be large; an effect the other way counts as inactive or inconclusive.

SMILES	FEN1 inh-1	WRN helicase inh-1	PI5P4Ka inh	Tb PFK inh-1	Tb PGK inh	TDP1 block	TbPFK ATP	Tb PFK inh-2	WRN helicase inh-2	TO displacement	BLM counter	others
Nc1ccc2nc(-c3cccc(-c4nc5ccc(N)cc5[nH]4)c3)[nH]c2c1	?	40µM*	-16	?	2%	.	5%	1%	?	17µM*	?	FEN1 inh-2=38*
CCc1nnc(NC(=O)c2cc(-c3ccc(C)o3)nc3ccccc23)s1	-13%	?	-55*	4.8µM*	i	4%	4.8µM*	6.7µM*	?	-13%	-5%	ADP-Glo counter=5%
NC(=O)[C@@H]1CCCN1C(=O)[C@H](Cc1ccccc1)NC(=O)[C@@H]1CCCN1C(=O)[C@@H](N)Cc1ccc(O)cc1	.	.	.	.	.	6%	.	.	.	.	.
C=CCN1C(=O)/C(=C2/Sc3ccccc3N2CCCS(=O)(=O)O)SC1=S	?	?	?	?	-19%	-11%	-29%	?	22µM*	-5%	22µM*
CCOC(=O)c1nc2ccccc2c(=O)n1-c1ccc(C)cc1C	-14%	-1%	-3	0%	-2%	0%	.	.	.	.	.
CC(NC(=O)c1ccco1)C(=O)N1CCN(c2cccc(C(F)(F)F)c2)CC1 (centres undefined)	1%	-3%	-1	?	i	-1%	14%	-10%	.	.	.
O=C(O)COc1ccc(/C=N/NC(=O)c2ccc(-c3csc(Nc4ccc(Cl)cc4)n3)cc2)cc1	?	13µM*	-69*	?	?	.	1.7µM*	2.4µM*	4.3µM*	5.4µM*	0.86µM*	FEN1 inh-2=30*
O=C(O)CC(C(=O)O)N1C(=O)/C(=C/C=C/c2ccco2)SC1=S (centres undefined)	?	10µM*	-55*	8.5µM*	4.5µM*	.	2.1µM*	6µM*	3.8µM*	3.8µM*	4.8µM*	FEN1 inh-2=11*
Oc1ccc(-c2cn3c(n2)SCC3)cc1O	?	4.7µM*	-13	?	?	.	2.4µM*	4.8µM*	?	30%	17µM*
O=c1[nH]c(=O)n(Cc2ccco2)c(O)c1/C=N/N1CCCCCC1	-3%	-8%	1	1%	1%	-6%	.	.	.	.	.
O=C1C=C(c2ccccc2)C(=O)N1Nc1ccccc1	0%	?	-17	24µM*	6%	8%	21µM*	?	-6%	-4%	-19%
BrCCBr	.	.	.	.	.	17%	.	.	.	.	.
CC1=NOC(=O)/C1=C\c1ccc(-c2cccc(Cl)c2)o1	50µM*	13µM*	?	21µM*	-5%	1%	6µM*	11µM*	?	-12%	7.6µM*
COc1ccccc1/C=C1\SC(=S)N(NS(=O)(=O)c2ccccc2)C1=O	-16%	-13%[57.1 µM]	-30	?	3%	.	-27%	?	.	.	.
CC(C)(C)OC(=O)N(CCc1ccccc1)Cc1ccc(OCc2cccc(NC(=O)c3ccccc3)c2)cc1	?	-8%	3	.	1%	.	.	.	.	.	.
CC(C)NCC(O)c1ccc(C2CCCC2)cc1 (centres undefined)	3%	0%	-9	-1%	-2%	0%	.	.	.	.	.	ADP-Glo counter=-8%
CCCCCCCCCCCCCC(=O)OC1C(C)[C@@]2(O)C(C=C(CO)C[C@]3(O)C(=O)C(C)=C[C@H]23)[C@@H]2C(C)(C)[C@]12OC(C)=O (some centres undefined)	.	.	.	.	.	10%[56.1 µM]	.	.	.	.	.
O=C1C=CC2C3C(=O)N(c4ccccc4)C(=O)C3C1N2Cc1ccccc1 (centres undefined)	5%	?	-6	.	-4%	.	.	.	.	.	.
COCCN(C(=O)COC(=O)c1cc2c(s1)CCC2)c1c(N)n(Cc2ccccc2)c(=O)[nH]c1=O	40µM*	8.9µM*	-87*	3.8µM*	?	0%[0.505 µM]	1.1µM*	1.7µM*	2.2µM*	?	0.43µM*	FEN1 inh-2=76*;ADP-Glo counter=0%
Cc1ccc2c(c1)[C@@H]1CN(C)CC[C@H]1N2	.	.	.	.	.	1%	.	.	.	.	.
Cc1nnc(Sc2cc(NCCCO)c([N+](=O)[O-])c3nonc23)s1	45µM*	22µM*	-78*	6µM*	-5%	-5%	1.9µM*	3.4µM*	?	-13%	?
CN1CCN(C(=S)C(=O)Nc2ccc(Br)cc2)CC1	?	45µM*	-56*	12µM*	-4%	-4%	7.6µM*	12µM*	3%	-4%	-25%
CCOC(=O)c1c(-c2ccc(OC)cc2)oc2ccc(OC(=O)N(C)C)cc12	-12%	-7%	4	-1%	-1%	-4%	.	.	.	.	.
Oc1ccc(C2=Nn3c(nnc3-c3ccco3)SC2)cc1O	50µM*	11µM*	?	7.6µM*	?	-5%	?	?	15µM*	-24%	17µM*	FEN1 inh-2=43*
C#C[C@]1(O)CC[C@H]2[C@@H]3CCC4=CC(=O)CCC4(C)[C@H]3CCC21C (some centres undefined)	.	.	.	.	.	6%	.	.	.	.	.
